Where “and” joins values, the source holds several entries; their conditions need not be identical. Equal values may be shown once. The whole screen tested about 5,500 compounds, of which about 2,000 (36%) were called active. Roughly 18% stayed inconclusive and do not appear here. Cut-off read from the data, not from the text of the source: active = normalized growth mostly below about 0.91 (no sharp cut-off); inconclusive = no clear call, values can overlap the other calls; inactive = mostly above about 0.92. This is one part of the list.
Experiment: chemical genetic growth profiling, strain panel (AID 1159580);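 note: tested at 20 µM; growth read once vehicle control cultures reached saturation at 30 °C; 1 = growth at the plate median or of vehicle wells; lower values mean less growth of the strain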
Settings: S. cerevisiae deletion strains, growth OD

Measured: normalized growth

CC(C)(C)NCC(O)c1ccccc1Cl (stereo unspecified)
inactive: locus YAL013W, strain DEP1, stronger effect = lower value 0.993 | locus YAL021C, strain ccr4, stronger effect = lower value 1.01 | locus YAL026C, strain drs2, stronger effect = lower value 1.01 | locus YAL030W, strain snc1, stronger effect = lower value 0.979 | locus YAL040C, strain CLN3, stronger effect = lower value 0.966 | locus YBL061C, strain skt5, stronger effect = lower value 0.991 | locus YBR009C, strain hhf1, stronger effect = lower value 0.972 | locus YBR021W, strain FUR4, stronger effect = lower value 0.98 | locus YBR023C, strain chs3, stronger effect = lower value 0.993 | locus YBR171W, strain sec66, stronger effect = lower value 0.989 | locus YBR229C, strain ROT2, stronger effect = lower value 0.95 | locus YBR231C, strain swc5, stronger effect = lower value 0.989 | locus YBR279W, strain paf1, stronger effect = lower value 1 | locus YCL011C, strain gbp2, stronger effect = lower value 0.995 | locus YCL016C, strain dcc1, stronger effect = lower value 0.988 | locus YCL029C, strain bik1, stronger effect = lower value 0.978 | locus YCL061C, strain MRC1 (second series), stronger effect = lower value 1.01 | locus YCL061C, strain MRC1, stronger effect = lower value 0.992 | locus YCL069W, strain vba3, stronger effect = lower value 0.991 | locus YCR088W, strain abp1, stronger effect = lower value 0.99 | locus YDL005C, strain med2, stronger effect = lower value 1.01 | locus YDL035C, strain GPR1, stronger effect = lower value 0.947 | locus YDL040C, strain nat1, stronger effect = lower value 0.979 | locus YDL074C, strain BRE1, stronger effect = lower value 1.01 | locus YDL101C, strain DUN1, stronger effect = lower value 0.987 | locus YDL134C, strain PPH21, stronger effect = lower value 0.98 | locus YDL185W, strain tfp1, stronger effect = lower value 0.991 | locus YDL192W, strain arf1, stronger effect = lower value 0.973 | locus YDR001C, strain nth1, stronger effect = lower value 0.978 | locus YDR069C, strain doa4, stronger effect = lower value 0.988 | locus YDR101C, strain arx1, stronger effect = lower value 0.992 | locus YDR137W, strain rgp1, stronger effect = lower value 1.01 | locus YDR150W, strain NUM1, stronger effect = lower value 0.976 and 1.01 | locus YDR159W, strain sac3, stronger effect = lower value 0.939 | locus YDR162C, strain NBP2, stronger effect = lower value 0.979 | locus YDR195W, strain ref2 0.959 | locus YDR297W, strain sur2, stronger effect = lower value 1.01 | locus YDR318W, strain mcm21, stronger effect = lower value 1 | locus YDR334W, strain swr1, stronger effect = lower value 0.996 | locus YDR335W, strain msn5, stronger effect = lower value 0.991 | locus YDR363W, strain ESC2, stronger effect = lower value 0.999 | locus YDR388W, stronger effect = lower value 0.991 | locus YDR392W, strain spt3, stronger effect = lower value 0.831 | locus YDR502C, strain sam2, stronger effect = lower value 0.965 | locus YEL003W, strain gim4, stronger effect = lower value 0.996 | locus YEL037C, strain rad23, stronger effect = lower value 0.994 | locus YEL061C, strain CIN8 (second series), stronger effect = lower value 0.987 | locus YEL061C, strain CIN8, stronger effect = lower value 0.985 | locus YER002W, strain NOP16, stronger effect = lower value 0.988 | locus YER015W, strain faa2, stronger effect = lower value 0.995 | locus YER016W, strain bim1, stronger effect = lower value 0.989 | locus YER110C, stronger effect = lower value 0.966 | locus YER111C, strain swi4, stronger effect = lower value 0.992 | locus YER155C, strain BEM2 (second series), stronger effect = lower value 0.958 | locus YER155C, strain BEM2, stronger effect = lower value 1 | locus YER167W, strain BCK2, stronger effect = lower value 0.957 | locus YFR010W, strain ubp6, stronger effect = lower value 1 | locus YGL078C, strain dbp3, stronger effect = lower value 0.982 | locus YGL086W, strain mad1, stronger effect = lower value 0.978 | locus YGL167C, strain pmr1, stronger effect = lower value 0.989 | locus YGL173C, strain kem1, stronger effect = lower value 1.01 | locus YGL227W, strain vid30, stronger effect = lower value 0.988 | locus YGL240W, strain doc1, stronger effect = lower value 0.981 | locus YGL248W, strain PDE1, stronger effect = lower value 0.984 | locus YGL253W, strain hxk2, stronger effect = lower value 0.994 | locus YGR078C, strain PAC10, stronger effect = lower value 1.01 and 1.02 | locus YGR135W, strain pre9, stronger effect = lower value 0.979 | locus YGR229C, strain SMI1, stronger effect = lower value 1.01 and 1.03 | locus YGR252W, strain gcn5, stronger effect = lower value 0.898 | locus YHR013C, strain ard1, stronger effect = lower value 0.952 | locus YHR027C, strain rpn1, stronger effect = lower value 0.996 | locus YHR030C, strain SLT2, stronger effect = lower value 0.992 and 0.981 | locus YHR079C, strain IRE1 (second series), stronger effect = lower value 1 | locus YHR079C, strain IRE1, stronger effect = lower value 0.977 | locus YHR094C, strain hxt1, stronger effect = lower value 0.991 | locus YHR129C, strain ARP1, stronger effect = lower value 0.997 | locus YHR142W, strain chs7, stronger effect = lower value 1.02 | locus YHR200W, strain rpn10, stronger effect = lower value 1.01 | locus YIL066C, strain RNR3, stronger effect = lower value 0.978 | locus YIL073C, strain SPO22, stronger effect = lower value 0.972 | locus YIL125W, strain kgd1, stronger effect = lower value 0.989 | locus YIR030C, strain dcg1, stronger effect = lower value 0.983 | locus YJL092W, strain hpr5, stronger effect = lower value 0.997 | locus YJL095W, strain BCK1 (second series), stronger effect = lower value 0.996 | locus YJL095W, strain BCK1, stronger effect = lower value 1.02 and 0.99 | locus YJL115W, strain asf1, stronger effect = lower value 0.987 | locus YJL129C, strain trk1, stronger effect = lower value 1 | locus YJL134W, strain LCB3, stronger effect = lower value 0.981 | locus YJL154C, strain vps35, stronger effect = lower value 0.989 | locus YJL164C, strain tpk1, stronger effect = lower value 1.01 | locus YJL166W, strain qcr8, stronger effect = lower value 0.987 | locus YJL168C, strain set2, stronger effect = lower value 0.995 | locus YJL187C, strain SWE1 (second series), stronger effect = lower value 0.994 | locus YJL187C, strain SWE1, stronger effect = lower value 0.997 | locus YJR043C, strain POL32, stronger effect = lower value 1.03 | locus YJR066W, strain TOR1, stronger effect = lower value 0.921

— PubChem BioAssay AID1159580 (chemical genetic matrix, 2015)
